# ± gives the standard deviation.
# System: OVCAR-3-derived ovarian cancer stem-like cells (spheroids)
# Assay: cell growth relative to untreated control; higher = more growth (less inhibition)
# Conditions: 2.29 µM; 96 h
# Summary of the method: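 Stem-like cells derived from OVCAR-3 spheroids were dissociated with trypsin and seeded at 50,000 cells/mL in stem cell medium in ultra-low attachment 96-well plates, then preincubated for 24 h. Each compound was added at 2.29 uM to 4 replicate wells and left for 96 h at 37°C, 5% CO2. Viability came from TOX8 resazurin fluorescence (ex 560/em 590 nm) read after 4 h. Percent growth was expressed relative to untreated wells, after blank subtraction and removal of outliers by the Grubbs test.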
row,SMILES,cell growth [%]
1,Cc1cc2nc(C=C(C(F)(F)F)C(F)(F)F)oc2cc1C,130 ± 36
2,C/C(=N\NC(=S)N(C)C)c1ccccn1.[Cu][Br],11.1 ± 5.9
3,COc1cc2c[n+](C)c3c4cc5c(cc4ccc3c2cc1OC)OCO5,48.7 ± 21
4,CN(CCc1ccccn1)c1ccc2c(c1)C(=O)c1ccccc1-2,103 ± 32
5,Nc1ccccc1N,88.4 ± 25
6,CN(C)c1nc(=NCc2ccco2)ss1,93.7 ± 7
7,COc1ccc2nc(NC(=O)C(=O)CC(=O)c3ccc(Cl)cc3)sc2c1,109 ± 40
8,COc1ccc(-n2/c(=N/C(=S)N(C)C)ss/c2=N\C(=S)N(C)C)cc1,111 ± 15
9,O=C1Cc2c(-c3ccccc3)cc(-c3cccc(Cl)c3)nc2-c2ccccc2N1,99.6 ± 21
10,CC(=O)OCc1cc(=O)n(C)c2c3c4c(cc12)c(C)cc(=O)n4CO3,95.1 ± 21
11,CC/C(=C(\c1ccccc1)c1ccc(OCCN(C)C)cc1)c1ccccc1,115 ± 14
12,COC(=O)C[S+]([O-])c1ccccc1 (centres undefined),84.6 ± 18
13,Cc1ccc(NC(=O)c2cccc([N+](=O)[O-])c2O)c(C)c1,110 ± 19
14,CCCc1c(Cl)nc(Cl)nc1Cl,96.4 ± 19
15,CC(C)CCCCCCCCCCCCC(=O)NCC(=O)NC1C(C)OC(Nc2ncnc3nc[nH]c23)C(O)C1O (centres undefined),17.4 ± 6.2
16,CC1=C\C(O)CC(=O)Cc2nc(co2)C(=O)N2CCC=C2C(=O)OC(C(C)C)C(C)/C=C/C(=O)NC/C=C\1.CCC1NC(=O)C(NC(=O)c2ncccc2O)C(C)OC(=O)C(c2ccccc2)NC(=O)C2CC(=O)CCN2C(=O)C(Cc2ccc(N(C)C)cc2)N(C)C(=O)C2CCCN2C1=O (centres undefined),80.8 ± 20
17,O=C1c2ccccc2-c2c1c1ccccc1c(=O)n2Cc1ccccc1,86.2 ± 51
18,N#CC(C#N)=Cc1cccc(Oc2ccccc2)c1,74.1 ± 8
19,CCCN(CCC)C(=S)Sc1nc(C)nc(N2CCN(c3nc(C)nc(SC(=S)N(CCC)CCC)c3[N+](=O)[O-])CC2)c1[N+](=O)[O-],107 ± 22
20,CN(N=O)C(=O)N[C@@H]1[C@@H](O)[C@H](O)[C@@H](CO)O[C@@H]1O,104 ± 29

row,SMILES,cell growth [%]
1,Cc1cc(N(C)C)ccc1N=Nc1ccc2ncccc2c1,83.2 ± 6.3
2,CC(=O)C(N1CCCCC1)C(O)(C(F)(F)F)C(F)(F)F (centres undefined),107 ± 38
3,CC(C)(C)NCCC(O)c1cc(C(F)(F)F)nc2c(C(F)(F)F)cccc12 (centres undefined),108 ± 23
4,CC[n+]1c(-c2ccccc2)c2cc(N)ccc2c2ccc(N)cc21,15 ± 9.7
5,Cc1c2cc[n+](CCN3CCCCC3)cc2c(C)c2c1[nH]c1ccc(O)cc12,146 ± 52
6,O=C1CCC(c2ccccc2)=NN1c1nc2ccccc2s1,39.3 ± 10
7,COc1cc2oc3cc(=O)cc4oc(-c5ccccc5)cc(c2c2c1CCC(c1ccccc1)O2)c43 (centres undefined),150 ± 80
8,CN1CCN(CCSC2Cc3cc(Cl)ccc3Sc3ccccc32)CC1 (centres undefined),151 ± 26
9,O=C1c2ccccc2C(=O)c2sc(Nc3ccc(Cl)cc3)nc21,14.5 ± 3.2
10,N[C@H](C(=O)O)[C@@H]1CC(Cl)=NO1,85.3 ± 21
11,C[C@H]1O[C@@H](c2ccc3c(c2O)C(=O)C2=C(C3=O)[C@@]3(O)C(=O)C[C@](C)(O)C[C@@]3(O)C=C2)C[C@@H](O)[C@@H]1O,62.7 ± 8.2
12,CN1CCCC2C(c3ccccc3)C(C3=NCCCC3)C(c3ccccc3)CC21 (centres undefined),110 ± 27
13,CN1c2c(nc(N)[nH]c2=O)NCC1CCNc1ccc(C(=O)NC(CCC(=O)O)C(=O)O)cc1 (centres undefined),101 ± 20
14,CC1OC(CC(=O)O)CC2=C1C(=O)c1c(O)cccc1C2=O (centres undefined),130 ± 42
15,c1ccc2c(c1)nnn1c3cnccc3nc21,58.8 ± 9.3
16,CC(=O)NC(CC(C)C)C(=O)NC(Cc1ccccc1)C(=O)CCl (centres undefined),88.6 ± 12
17,CCN(CC)C(=S)S,61.6 ± 19
18,NC1=NCN([C@@H]2O[C@H](CO)[C@@H](O)[C@H]2O)C(=O)N1,85.8 ± 11
19,O=C([O-])c1cc(I)cc(I)c1O.O=C([O-])c1cc(I)cc(I)c1O.[Mn+2],77.4 ± 10

# — the supplement of paper PMC3484114
